# In the supplement of paper PMC6555819:
# What was measured:
# Assay in all cases: PBM binding z-score (relative to random genomic background probes); higher = stronger binding; sequences stand for … in GC…GCGATTGACAGCGTAGAATGAAGG
# [1] = tested on: FXR:RXRa (NR concentration 270 nM, RXRa partner concentration 90 nM)
# Outline: (§1)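 Custom Agilent 4×180K protein-binding microarrays carried double-stranded probes, each with a 34-nt variable region. These regions held direct-repeat seeds, single-nucleotide variants, half-site ablations and random human genomic background sequences. Ligand-free nuclear receptor dimers were incubated on the arrays for 1 h, antibodies against each partner (one per run) detected binding, and scanned fluorescence was regression-normalized. Binding z-scores take the random background probes as reference.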
# [2] = tested on: LXRa:RXRa (NR concentration 270 nM, RXRa partner concentration 90 nM)
# Outline: as §1
# [3] = tested on: LXRa homodimer (NR concentration 270 nM)
# Outline: as §1
# [4] = tested on: LXRb:RXRa (NR concentration 270 nM, RXRa partner concentration 90 nM)
# Outline: as §1
# [5] = tested on: LXRb homodimer (NR concentration 270 nM)
# Outline: as §1
# [6] = tested on: PPARa:RXRa (NR concentration 270 nM, RXRa partner concentration 90 nM)
# Outline: as §1
# [7] = tested on: PPARg:RXRa (NR concentration 180 nM, RXRa partner concentration 90 nM)
# Outline: as §1
# [8] = tested on: PPARg:RXRa 270nM:90nM, anti-RXR (NR concentration 270 nM, RXRa partner concentration 90 nM)
# Outline: as §1
# [9] = tested on: PPARg:RXRa 30nM:10nM, anti-RXR (NR concentration 30 nM, RXRa partner concentration 10 nM)
# Outline: as §1
# [10] = tested on: PPARg:RXRa 90nM:30nM, anti-RXR (NR concentration 90 nM, RXRa partner concentration 30 nM)
# Outline: as §1
# [11] = tested on: PPARg:RXRa DBDmut IVT, anti-RXR (DBD mutation: RXRa K156A/R161A, NR concentration 270 nM, RXRa partner concentration 90 nM)
# Outline: as §1
# [12] = tested on: PPARg:RXRa IVT, anti-PPARg (NR concentration 270 nM, RXRa partner concentration 90 nM)
# Outline: as §1
# [13] = tested on: PPARg DBDmut:RXRa IVT, anti-PPARg (DBD mutation: PPARg1 K132A/R137A, NR concentration 270 nM, RXRa partner concentration 90 nM)
# Outline: as §1
# [14] = tested on: PPARg DBDmut IVT, anti-PPARg (DBD mutation: PPARg1 K132A/R137A, NR concentration 270 nM)
# Outline: as §1
# [15] = tested on: PPARg homodimer (NR concentration 180 nM)
# Outline: as §1
# [16] = tested on: PXR:RXRa (NR concentration 270 nM, RXRa partner concentration 90 nM)
# Outline: as §1
# [17] = tested on: PXR homodimer (NR concentration 270 nM)
# Outline: as §1
# [18] = tested on: RARa:RXR (NR concentration 270 nM, RXRa partner concentration 90 nM)
# Outline: as §1
# [19] = tested on: RARa homodimer (NR concentration 270 nM)
# Outline: as §1
# [20] = tested on: RARb:RXRa (NR concentration 270 nM, RXRa partner concentration 90 nM)
# Outline: as §1
Sequence,PBM binding z-score [1],PBM binding z-score [2],PBM binding z-score [3],PBM binding z-score [4],PBM binding z-score [5],PBM binding z-score [6],PBM binding z-score [7],PBM binding z-score [8],PBM binding z-score [9],PBM binding z-score [10],PBM binding z-score [11],PBM binding z-score [12],PBM binding z-score [13],PBM binding z-score [14],PBM binding z-score [15],PBM binding z-score [16],PBM binding z-score [17],PBM binding z-score [18],PBM binding z-score [19],PBM binding z-score [20]
ACTCGGAGGACATAGGTCAGAGCTACGCCAGTGA,1.33,1.54,0.379,1.13,-0.23,2.89,3.73,4.68,2.29,3.87,0.107,1.88,-0.386,0.0927,0.895,1.15,0.0875,1.9,0.402,2.31
AGAATGAGGTTACCAAAGATCAGGTAAACGCTTG,1.72,5.99,-0.313,3.44,-0.454,3.43,2.76,2.77,1.12,1.9,3.32,3.43,0.874,0.666,0.758,1.64,-0.0452,2.29,0.183,2.09
AGAACGAGGTTACCAAAGATCAGGGAAACGCTTG,1.56,5.74,-0.119,2.92,-0.342,3.07,2.21,1.99,0.478,1.55,2.75,2.7,0.297,0.837,0.438,1.41,-0.605,1.66,-0.278,2.02
CCTGCTAGGTCATGGTCAGCTAATCTACAGTATG,3.81,2.6,0.19,1.83,-0.244,3.52,2.37,2.98,0.934,1.97,4.5,4.22,0.0201,0.284,0.79,1.41,0.115,2.34,0.369,3.95
CCGACTGGGGTATAAGGTTACCATAAGCCAGCCC,0.283,1.57,-0.00996,0.982,-0.761,1.69,1.79,2.38,0.774,2.06,1.17,1.24,-0.919,-1.39,0.667,0.301,-0.29,1.24,0.0701,0.726
CTACCAGGGTGAACAAGGTCGTTGATTACTATTC,0.789,1.46,0.0612,1.76,-0.454,2.41,0.951,1.28,0.0757,0.507,1.3,1.86,0.284,-0.282,1.61,3.12,0.95,2.67,-0.135,1.42
TCTATTAGTTGAAGGGCATCCGACGAGTCCGTTT,0.895,0.85,0.486,0.661,0.284,0.934,0.123,2.03,3.75,2.78,2.32,0.399,0.276,0.308,1.24,0.775,1.03,0.683,1.77,1.24
TGAATGAGGTTATAGGATCAGGGAACGTTGCAAA,1.98,1.6,-0.459,1.39,-0.108,3.28,2.06,2.51,1.15,2.08,1.16,2.21,0.833,-0.0124,0.65,1.05,0.148,1.82,0.469,1.48
CTCGAAAGGTCGTGCTCAGGTGTGTATACCAAAC,5.43,3.78,0.295,3.62,0.401,4.72,2.43,3.56,1.06,2.46,0.974,2.05,0.571,-0.156,3.36,3.32,0.146,4.07,-0.478,3.99
TAGCCTAGGTCATTGGCCAGTATACCACGCGAAC,4.93,3.34,0.738,2.61,0.254,3.41,2.4,2.49,0.453,1.44,1.38,2.72,0.244,-0.771,1.49,1.56,-0.368,2.16,-0.259,3.57
TTTATTAGTTGAAGGGCAACCGACGAGTCCGTTT,0.831,0.834,0.746,0.739,0.614,0.899,0.644,1.71,1.09,1.95,0.976,0.967,0.878,1.23,1.41,0.818,1.45,0.575,1.48,1.68
TCTTGTAGATCAATAGAGGTTAATAAAGTGCGCT,0.771,5.4,0.943,3.5,-0.00633,1.72,0.484,1.59,2.72,2.15,1.47,1.13,0.628,0.945,0.295,2.84,0.364,1.63,0.341,0.772
AGAACGAGGGCACGCTGAGTTAATAGCAGAGTAG,0.956,0.697,-0.612,0.378,-1.03,1.99,2.22,1.65,0.0968,1.08,4.13,3.9,-0.114,0.0711,0.0693,1.38,-0.237,0.718,-0.564,2.52
CGGCAAAGTTCAAGGTAACGTAACAGAAAGCAGC,6.25,5.26,1.74,3.16,-0.0277,4.47,3.94,4.6,1.59,3.43,0.813,1.56,-1.51,-0.284,2.12,4.05,2.11,3.29,0.805,5.04
